The values below come from PubChem BioAssay (NCI).

The structures appear in SMILES notation. About 83,000 compounds went through this panel and 20% of them were active in at least one assay; those are over-represented in the sample as a whole.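 Assay: single dose, 48 h. Readout: percent growth (0 = no net growth; negative = cell death). Active: <10.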 A number with no mark means an inactive call. Calls of active or inactive are those of the source.

Test systems include DU-145 prostate; K-562 leukemia; MALME-3M melanoma; MDA-MB-231 breast; RXF 393 renal; SF-268 CNS; SF-295 CNS; SF-539 CNS; UACC-257 melanoma; M14 melanoma; HCT-15 colon; HT29 colon; SNB-75 CNS; SNB-19 CNS; U251 CNS; PC-3 prostate; SK-MEL-5 melanoma; UACC-62 melanoma; LOX IMVI melanoma; SK-MEL-28 melanoma.
Common to all, as to experiment: NCI-60 one-dose screen, 48 h (100 = growth as untreated, 0 = no growth, -100 = all killed)
Conditions in all cases: 10 µM unless noted

Regarding `COCCn1c(-c2csc(-c3cn(C)c4ccc(OC)cc34)n2)cc2cccnc21`, the growth with DU-145 prostate was 62.7%; in the test with K-562 leukemia, -25.5% (active); with MALME-3M melanoma, 106%; in the test on MDA-MB-231 breast, 43.6%; with RXF 393 renal, 52.3%; in the test on SF-268 CNS it was 64.1%. For the same molecule, the growth was 58.9% in the test with SF-295 CNS; 58.9% in the test with SF-539 CNS; 54.5% in the test on UACC-257 melanoma; 44.2% with M14 melanoma; 7.45% (active) in the test with HCT-15 colon; 5% (active) in the test with HT29 colon. The growth with SNB-75 CNS is 72.4%; in the test on SNB-19 CNS, 85.3%; in the test on U251 CNS it was 48.4%; in the test on PC-3 prostate it was 19.2%; in the test on SK-MEL-5 melanoma, 65.2%; in the test with UACC-62 melanoma, 82.1%. For the same molecule, the growth was -22.6% (active) in the test with LOX IMVI melanoma and 85.1% in the test with SK-MEL-28 melanoma.

Take `Nc1nc2c([nH]1)c1[nH]c3ccccc3c1c1[nH]c3ccccc3c21`: the growth with DU-145 prostate is 50.2%; with K-562 leukemia, -41.6% (active); with MALME-3M melanoma, -72.4% (active); with MDA-MB-231 breast it was -38.7% (active); in the test with RXF 393 renal, -7.44% (active); with SF-268 CNS, 71.9%. Also, the growth with SF-295 CNS was 42.8%; in the test with SF-539 CNS, 55.6%; in the test on UACC-257 melanoma it was 103%; in the test on M14 melanoma, -68.9% (active); in the test on HCT-15 colon, 51%; with HT29 colon, 3.16% (active). Further, the growth was 44.5% in the test with SNB-75 CNS; 62.4% in the test on SNB-19 CNS; -6.57% (active) with U251 CNS; 34.9% in the test with PC-3 prostate; 58.7% in the test on SK-MEL-5 melanoma; -31.9% (active) in the test on UACC-62 melanoma. The figures for the growth in the test with LOX IMVI melanoma and in the test on SK-MEL-28 melanoma were 4.23% (active) and -77.5% (active), respectively.

With `CCN1CCN(c2cc(C(=O)Nc3nc(-c4cc(OC)c(OC)c(OC)c4)cs3)cc(C(F)(F)F)c2)CC1`, the growth is 74.9% in the test on DU-145 prostate; 3.83% (active) in the test with K-562 leukemia; 69.3% with MALME-3M melanoma; 47% in the test with MDA-MB-231 breast; 69.3% in the test with RXF 393 renal; 65.1% with SF-268 CNS. The growth is 83.2% in the test on SF-295 CNS; 75.6% in the test with SF-539 CNS; 88.6% in the test on UACC-257 melanoma; 42.1% with M14 melanoma; 36.4% in the test with HCT-15 colon; 18.3% with HT29 colon. For the same molecule, the growth with SNB-75 CNS is 57%; in the test with SNB-19 CNS it was 80.7%; in the test with U251 CNS, 60.9%; with PC-3 prostate, 57.1%; in the test on SK-MEL-5 melanoma, 53.7%; in the test with UACC-62 melanoma it was 75.4%. The growth in the test with LOX IMVI melanoma was 38.6%; in the test on SK-MEL-28 melanoma, 51.8%.

As for `CCCCNc1ccc(C#N)c(OCCN(CC)CC)c1`, the growth in the test with DU-145 prostate is 113%; with K-562 leukemia, 86%; in the test with MALME-3M melanoma, 109%; with MDA-MB-231 breast it was 99.3%; in the test with RXF 393 renal, 103%; in the test on SF-268 CNS, 103%. Moreover, the growth in the test with SF-295 CNS is 107%; with SF-539 CNS, 111%; in the test on UACC-257 melanoma it was 114%; in the test with M14 melanoma it was 104%; in the test with HCT-15 colon it was 102%; in the test with HT29 colon it was 94.7%. In addition, the growth was 88.2% in the test on SNB-75 CNS; 98.1% in the test on SNB-19 CNS; 103% in the test on U251 CNS; 93.1% in the test on PC-3 prostate; 93.9% with SK-MEL-5 melanoma; 103% in the test on UACC-62 melanoma. Further, the figures for the growth in the test with LOX IMVI melanoma and in the test with SK-MEL-28 melanoma were 102% and 101%, respectively.

Consider `Cc1cc2c([nH]1)CSc1cc(S(=O)(=O)c3ccccc3)c(=O)[nH]c1-2`, for which the growth in the test on DU-145 prostate was 15% [100 µM]; with K-562 leukemia, 17% [100 µM]; in the test with MALME-3M melanoma, 25.1% [100 µM]; in the test on MDA-MB-231 breast it was 23.3% [100 µM]; with RXF 393 renal, 52.6% [100 µM]; with SF-268 CNS it was 22.1% [100 µM]. For the same molecule, the growth in the test with SF-295 CNS was 11% [100 µM]; in the test with SF-539 CNS, -28.3% [100 µM] (active); with UACC-257 melanoma it was 62.2% [100 µM]; in the test with M14 melanoma, -13.7% [100 µM] (active); in the test on HCT-15 colon, 17.7% [100 µM]; with HT29 colon, 10.5% [100 µM]. The growth with SNB-75 CNS was 20% [100 µM]; with SNB-19 CNS, 37.4% [100 µM]; in the test on U251 CNS, 15.5% [100 µM]; in the test with PC-3 prostate, 23% [100 µM]; in the test on SK-MEL-5 melanoma it was -36.7% [100 µM] (active); with UACC-62 melanoma, 19.1% [100 µM]. Also, the growth in the test on LOX IMVI melanoma was 12.1% [100 µM]; in the test on SK-MEL-28 melanoma it was 17.9% [100 µM].

As to `Cc1nc2c(=O)[nH]c(SCC(=O)Nc3cccc(F)c3)nc2[nH]c1=O`, the growth is 109% in the test with DU-145 prostate; 101% in the test on K-562 leukemia; 105% in the test on MALME-3M melanoma; 101% with MDA-MB-231 breast; 106% in the test on RXF 393 renal; 102% with SF-268 CNS. Further, the growth is 103% with SF-295 CNS; 101% in the test on SF-539 CNS; 98.9% in the test on UACC-257 melanoma; 96.1% in the test on M14 melanoma; 102% with HCT-15 colon; 107% with HT29 colon. Further, the growth in the test on SNB-75 CNS is 93.6%; with SNB-19 CNS it was 102%; with U251 CNS, 106%; in the test on PC-3 prostate it was 102%; in the test with SK-MEL-5 melanoma, 102%; in the test on UACC-62 melanoma, 98.9%. Moreover, the growth with LOX IMVI melanoma is 101%; in the test with SK-MEL-28 melanoma it was 107%.

For `O=C1c2cccnc2C(=O)c2c1c(C(=O)NCCn1ccnc1)c1ccccn21`, the growth in the test on DU-145 prostate is 29.9%; in the test on K-562 leukemia it was 29.3%; in the test with MALME-3M melanoma, -68.8% (active); with MDA-MB-231 breast, 13.6%; in the test on RXF 393 renal, 59.7%; in the test with SF-268 CNS, 23.6%. Besides, the growth is 29.5% in the test on SF-295 CNS; 9.99% (active) in the test on SF-539 CNS; -29% (active) with UACC-257 melanoma; 7.17% (active) in the test with M14 melanoma; 30.3% with HCT-15 colon; 7.18% (active) in the test on HT29 colon. Further, the growth with SNB-75 CNS is 37.3%; in the test with SNB-19 CNS, 30.8%; in the test on U251 CNS, 13%; with PC-3 prostate, 8.68% (active); in the test on SK-MEL-5 melanoma, -97% (active); in the test on UACC-62 melanoma it was -24.5% (active). Also, the growth in the test on LOX IMVI melanoma is 6.67% (active); in the test on SK-MEL-28 melanoma it was 68.4%.
